Test results as given in PubChem BioAssay AID686959 (The Scripps Research Institute Molecular Screening Center, 2013).
Calls of active or inactive are those of the source. The limit is not given here; nearly all actives have IC50 up to about 8.1 µM.

Assay: binders of r(CAG) RNA repeats, dose response, biochemical, fluorescence (AID 686959)
Conditions: r(CAG) RNA repeat binding
With `O=C(N/N=C/c1c(O)n(CCC2=CCCCC2)c(=S)[nH]c1=O)c1ccccc1` the IC50 was 2040 nM (active).
In the case of `CC/C(=N\NC(=O)c1ccccc1O)c1c(O)n(C2CCCCC2)c(=O)[nH]c1=O`, the IC50 is reported as 452 nM (active).
For `C/C(=N\NC(=O)c1ccccc1O)c1c(O)n(C2CCCCC2)c(=O)[nH]c1=O`, the IC50 was 450 nM (active).
